Data: PubChem BioAssay (NCATS)
Inconclusive results are not listed. Activity calls are given as the source filed them. Calls follow the shape of the dose curve; as a rule, active = well fitted inhibition curve with a large enough effect; inconclusive = small, poorly fitted or top-dose-only effect; inactive = flat fitted curve, though single readings scatter.

Legend:
Assay in all cases: Cytotoxic Profiling of Annotated Libraries Using Quantitative High-Throughput Screening (AID 1296008); also: nearly all actives have a fitted effect of over 60% in size
Conditions in all cases: Five cell lines viability, CellTiter-Glo ATP luminescence, 48-72 h; max response: hits give low values
[1] = tested on: CRL-7250
Procedure, shortened: (§1)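 Cytotoxicity was measured as CellTiter-Glo ATP luminescence, read after 10 min at room temperature. Compound treatment of the cells lasted 48 or 72 hr at 37 degrees Celsius in a qHTS format.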

[2] = tested on: HEK293
Procedure, shortened: as §1

[3] = tested on: HaCat
Procedure, shortened: as §1

[4] = tested on: KB-3-1
Procedure, shortened: as §1

Measured: max response
% is scaled to controls: 0 for no effect and ±100 for the full control effect.

CC[C@@H](O)C[C@@H]1C(C)=C[C@@H]2CCCC[C@@H]2[C@@]1(C)C(=O)O
inactive: [1] -0.45% | [2] -6.46% | [3] -3.74% | [4]

CC1=CC(=O)CC(C)(CO)C1(O)/C=C/C(C)O[C@@H]1O[C@H](CO)[C@@H](O)[C@H](O)[C@H]1O (stereo partly drawn)
inactive: [1] -0.153% | [2] -1.52% | [3] 2.49% | [4] -2.84%

Cc1ccc(Cc2c(C)nc3nc(SCC(=O)NCCN4CCNCC4)nn3c2C)cc1
inactive: [1] | [2] 2.24% | [3] -12.4% | [4]

C=C1CCC2C(C(C)(C)O)CCC2(C)CC(O)C(=C)CCC1O (stereo not drawn)
inactive: [1] -17.3% | [2] 2.07% | [3] -2.57% | [4] 2.13%

CC/C=C\[C@H](O)[C@H](O)C1=C(C)C(=O)[C@]2(O1)C(=O)N[C@@](OC)(C(=O)c1ccccc1)[C@@H]2O
inactive: [1] -16% | [2] -0.3% | [3] -9.21% | [4] 7.92%

COc1c2c(cc3c1-c1c(cc4c(c1OC)OCO4)CC(C)C(C)C3)OCO2 (stereo not drawn)
inactive: [1] 1.23% | [2] -21.6% | [3] -1.94% | [4] -8.19%

CC1(C)CC[C@]2(C(=O)O[C@@H]3O[C@H](CO[C@@H]4O[C@H](CO)[C@@H](O)[C@H](O)[C@H]4O[C@@H]4O[C@H](CO)[C@H](O)[C@H](O)[C@H]4O)[C@@H](O)[C@H](O[C@@H]4O[C@H](CO)[C@@H](O)[C@H](O)[C@H]4O)[C@H]3O)CC[C@]3(C)C(=CCC4[C@@]5(C)CC[C@H](O[C@@H]6OC[C@@H](O)[C@H](O)[C@H]6O)[C@@](C)(C(=O)O)C5CC[C@]43C)[C@@H]2C1 (stereo partly drawn)
inactive: [1] -1.09% | [2] 2.33% | [3] -16.1% | [4] 4.92%
